Reference: PubChem BioAssay
Activity calls are given as the source filed them. Unless noted, no rule for the calls is given here.

Assays:
[1] = HepG2 liver cancer cell viability effects, profiling panel, resazurin fluorescence, 24 h, PK04 Diversity Set (AID 1172); details: higher = more signal
[2] = basal S. cerevisiae growth modulation, no modifier, primary screen, OD600, strain BY4716, 24 h, basal condition (AID 1173); details: OD600, 24 h, higher = more signal, called active from +8 up or from −8 down
[3] = MM1S myeloma cell viability, profiling panel, resazurin fluorescence, basal, 24 h, PK04 Diversity Set (AID 1174); details: higher = more signal, called active from +8 up or from −8 down;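 also: MM1S multiple myeloma cell line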
[4] = target: Dihydroorotate dehydrogenase (quinone), mitochondrial (Plasmodium falciparum (isolate 3D7)) (UniProt Q08210); assay: PfDHODH enzyme inhibitors, primary screen, biochemical, C-terminal His tag, absorbance 600 nm (AID 1175); details: DCIP absorbance 600 nm, higher = more signal, called active from +8 up or from −8 down;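 also: recombinant parasite enzyme with a five histidine tag at its C terminus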
Chain of Dihydroorotate dehydrogenase (quinone), mitochondrial (Plasmodium falciparum (isolate 3D7)) (Q08210 whole entry, looked up): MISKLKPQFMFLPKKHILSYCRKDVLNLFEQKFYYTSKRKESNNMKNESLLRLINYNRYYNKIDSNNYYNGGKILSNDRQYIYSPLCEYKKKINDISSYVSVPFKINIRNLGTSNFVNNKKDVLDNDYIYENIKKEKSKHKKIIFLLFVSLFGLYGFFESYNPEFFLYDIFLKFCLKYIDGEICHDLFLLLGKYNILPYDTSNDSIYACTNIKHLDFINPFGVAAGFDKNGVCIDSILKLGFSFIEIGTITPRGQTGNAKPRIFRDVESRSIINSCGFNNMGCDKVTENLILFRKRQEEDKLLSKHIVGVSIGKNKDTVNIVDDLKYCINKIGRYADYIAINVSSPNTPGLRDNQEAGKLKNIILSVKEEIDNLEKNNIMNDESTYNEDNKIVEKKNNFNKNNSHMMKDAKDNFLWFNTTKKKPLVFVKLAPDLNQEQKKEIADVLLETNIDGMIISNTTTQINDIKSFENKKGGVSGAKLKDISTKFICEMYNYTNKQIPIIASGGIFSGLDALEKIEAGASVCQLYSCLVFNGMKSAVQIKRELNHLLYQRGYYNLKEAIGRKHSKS

[5] = P. aeruginosa biofilm formation inhibitors, primary screen, strain PAO1, LB-PBS medium, absorbance 600 nm (AID 1176); details: P. aeruginosa PAO1 growth/biofilm, A600, 12 h; higher = more signal
[6] = S. cerevisiae RM11-1a growth modifiers, primary screen, strain RM11-1a, OD600, basal, 24 h (AID 1177); details: OD600, 24 h, higher = more signal, called active from +8 up or from −8 down;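 also: cultures grown under basal conditions with no added stressor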
[7] = E. coli acrAB mutant growth effects, primary screen, E. coli filamentation inducers, strain DRC39, OD650, 24 h (AID 1178); details: higher = more signal, called active from +8 up or from −8 down;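 also: growth measured as culture turbidity by optical density at 650 nm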
[8] = E. coli acrAB mutant growth effects, primary screen, E. coli filamentation inducers, strain DRC39, OD650, 48 h (AID 1179);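 also: screen aims at cell division blockers that make cells filament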; details: E. coli DRC39 delta-acrAB growth, higher = more signal, called active from +8 up or from −8 down
[9] = RPMI8226 myeloma cell viability, profiling panel, resazurin fluorescence, basal, 24 h, PK04 Diversity Set (AID 1180); details: higher = more signal;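 also: RPMI8826 multiple myeloma cell line at 5000 cells per well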
[10] = target: E3 ubiquitin-protein ligase XIAP (Homo sapiens) (UniProt P98170); assay: XIAP binders, primary screen, biophysical, small-molecule microarray, fluorescence 635 nm (AID 1181); details: small-molecule microarray binding, higher = more signal;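 also: score merges 667 nm emission and signal to noise over triplicate slides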
Chain of E3 ubiquitin-protein ligase XIAP (Homo sapiens) (P98170 whole entry, looked up): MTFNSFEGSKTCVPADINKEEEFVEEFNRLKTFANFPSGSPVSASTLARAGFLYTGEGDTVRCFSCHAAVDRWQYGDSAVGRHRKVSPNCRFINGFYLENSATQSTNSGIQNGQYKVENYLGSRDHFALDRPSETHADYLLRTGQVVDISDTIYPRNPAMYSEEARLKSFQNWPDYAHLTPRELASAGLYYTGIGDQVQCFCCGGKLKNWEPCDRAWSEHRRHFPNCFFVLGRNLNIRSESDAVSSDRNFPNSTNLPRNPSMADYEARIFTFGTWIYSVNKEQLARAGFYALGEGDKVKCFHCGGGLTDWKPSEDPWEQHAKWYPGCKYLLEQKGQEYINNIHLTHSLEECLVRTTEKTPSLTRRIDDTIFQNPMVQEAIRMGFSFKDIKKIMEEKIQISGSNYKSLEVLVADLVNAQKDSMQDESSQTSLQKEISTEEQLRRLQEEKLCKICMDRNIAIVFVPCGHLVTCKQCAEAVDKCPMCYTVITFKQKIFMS

[11] = tested on: XIP peptide (Xip251-270) binding; assay: small-molecule binders of XIP peptide, primary screen, biochemical, small-molecule microarray, fluorescence 635/667 nm, 0.1 µg/mL protein (AID 1182); details: fluorescent protein binding, 635 nm, higher = more signal, called active from +8 up or from −8 down
[12] = tested on: XIP peptide (Xip251-270); assay: small-molecule binders of XIP peptide, primary screen, biochemical, small-molecule microarray, fluorescence 635/667 nm, 0.5 µg/mL protein (AID 1183); details: small-molecule microarray binding, fluorescence 635 nm; higher = more signal
[13] = Plasmodium falciparum growth inhibition, primary screen, strain 3D7, DAPI fluorescence, 100 nL (AID 1184);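 also: parasites grown inside human red blood cells in medium with human serum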; details: P. falciparum 3D7 growth, 3 d, higher = more signal
[14] = target: Homeobox protein Hox-A13 (Mus musculus) (UniProt Q62424); assay: inhibitors of HoxA13-DNA binding, primary screen, biochemical, fluorescence polarization, labeled oligonucleotide (AID 1185); details: 15 min, higher = more signal, called active from +8 up or from −8 down
Chain of Homeobox protein Hox-A13 (Mus musculus) (Q62424 whole entry, looked up): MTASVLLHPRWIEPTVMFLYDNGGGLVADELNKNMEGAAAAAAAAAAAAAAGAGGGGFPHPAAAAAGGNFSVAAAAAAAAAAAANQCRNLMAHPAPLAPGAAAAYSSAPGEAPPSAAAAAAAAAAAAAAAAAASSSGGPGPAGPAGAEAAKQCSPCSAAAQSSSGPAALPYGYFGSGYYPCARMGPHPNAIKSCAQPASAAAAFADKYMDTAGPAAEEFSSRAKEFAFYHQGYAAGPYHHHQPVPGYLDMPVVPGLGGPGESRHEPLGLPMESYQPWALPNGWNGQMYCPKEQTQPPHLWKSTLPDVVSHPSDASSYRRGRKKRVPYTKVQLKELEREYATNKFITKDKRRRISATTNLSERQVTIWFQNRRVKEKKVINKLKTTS

[15] = inhibitors of hydroxyurea-induced Chk1 phosphorylation, primary screen, imaging, HeLa, phospho-Chk1 antibody, percent positive cells (AID 1186); details: hydroxyurea-induced phospho-Chk1 immunofluorescence imaging, higher = more signal
[16] = inhibitors of hydroxyurea-induced Chk1 phosphorylation, primary screen, imaging, HeLa, phospho-Chk1 nuclear intensity (AID 1187); details: hydroxyurea-induced phospho-Chk1 immunofluorescence imaging, higher = more signal

Row | Compound | z-score [1] | z-score [2] | z-score [3] | composite z-score [4] | z-score [5] | z-score [6] | z-score [7] | z-score [8] | z-score [9] | composite z-score [10] | composite z-score [11] | composite z-score [12] | z-score [13] | z-score [14] | z-score [15] | z-score [16]
1 | CC(c1ccccc1)C(O)C1C=CC2C(=O)N(C)C(=O)C2N1N(c1ccccc1)c1ccccc1 (centres undefined) | -1.22 | -0.0972 (inactive) | -1.91 (inactive) | -0.0374 (inactive) | 0.419 (inactive) | 0.265 (inactive) | -0.502 (inactive) | -0.0284 (inactive) | -1.8 | -0.0918 | 0.0311 (inactive) | -0.62 | -0.141 | -4.26 (inactive) | 0.75 (inactive) | -0.173 (inactive)
2 | C=C(CCCC)/C(=C/C[C@H](OC(=O)c1ccncc1)c1cccc(OCCO)c1)c1cc(C(=O)OC)ccc1OC | 1.06 | -0.0252 (inactive) | 0.585 (inactive) | -1.61 (inactive) | -0.988 (inactive) | -0.549 (inactive) | -0.232 (inactive) | -0.0622 (inactive) | 0.15 | -0.0916 | 2.08 (inactive) | 0.305 | -3.26 | -4.52 (inactive) | -0.433 (inactive) | -0.355 (inactive)
3 | C=CCC(OC(C)=O)[C@@H]1[C@@H](N(Cc2ccc(-c3cccc(C(F)(F)F)c3)o2)C(=O)Cc2ccc(F)cc2)c2cc(OCCCO)ccc2N1C(=O)c1ccc(-c2ccccc2)cc1 (some centres undefined) | -0.138 | -0.0284 (inactive) | 0.314 (inactive) | -0.262 (inactive) | 1.11 (inactive) | -0.12 (inactive) | -0.124 (inactive) | -0.143 (inactive) | 0.171 | -0.184 | -0.403 (inactive) | -0.829 | -0.294 | -1.2 (inactive) | 0.634 (inactive) | -0.385 (inactive)
4 | C=C(CCCC)C(=O)CC[C@@H](OC(C)=O)c1ccccc1OCCO | -0.0263 | -12.5 (active) | 0.304 (inactive) | -2.71 (inactive) | 0.0022 (inactive) | 2.05 (inactive) | 0.662 (inactive) | 0.378 (inactive) | -0.277 | -0.193 | 0.144 (inactive) | -1.02 | -1.77 | -4.53 (inactive) | -0.21 (inactive) | -0.223 (inactive)
5 | COC(=O)Cn1c(C(=O)N2CCCC2)cc2c1C[C@H]1CN(C(=O)c3ccccc3)[C@@](Cc3ccccc3)(C(=O)OC)[C@@H]21 | -0.103 | 1.37 (inactive) | -0.694 (inactive) | 0.0393 (inactive) | 0.619 (inactive) | 0.965 (inactive) | -0.244 (inactive) | 0.172 (inactive) | -1.34 | 0.107 | 0.564 (inactive) | 0.535 | -0.252 | -4.99 (inactive) | -1.29 (inactive) | -0.687 (inactive)
6 | COC(=O)[C@H]1[C@@H]2COc3ccccc3[C@H]2N[C@H]1C(=O)OC | 0.0968 | -1.81 (inactive) | -0.586 (inactive) | -16.2 (active) | -0.508 (inactive) | -0.398 (inactive) | 0.226 (inactive) | 0.398 (inactive) | -0.139 | 0.0432 | 0.22 (inactive) | 0.522 | 0.535 | -0.726 (inactive) | -0.953 (inactive) | -0.134 (inactive)
7 | CCCC=C(CCC)[C@@H](NC(=O)c1ccc(C(F)(F)F)cc1)c1ccccc1 | -0.421 | 0.79 (inactive) | -0.507 (inactive) | -3.63 (inactive) | 4.02 (inactive) | 0.513 (inactive) | 0.0948 (inactive) | -0.221 (inactive) | -0.996 | -0.253 | 0.177 (inactive) | 0.144 | -1.55 | -0.261 (inactive) | 0.128 (inactive) | 0.29 (inactive)
8 | C=CC[C@]1(C(=O)O)N=C(c2ccc(OCCCO)cc2)O[C@H]1c1ccccc1N=[N+]=[N-] | 0.912 | -0.761 (inactive) | 0.777 (inactive) | 0.589 (inactive) | -1.1 (inactive) | 1.21 (inactive) | 2.63 (inactive) | 1.65 (inactive) | 0.248 | -0.0095 | 0.718 (inactive) | -0.519 | -1.3 | -5.25 (inactive) | -0.0145 (inactive) | 0.144 (inactive)
9 | CCCNC(=O)[C@@H]1c2ccccc2C(=O)N(C2CCCCC2)[C@H]1c1ccc(CO)cc1 | 0.358 | 1.27 (inactive) | -0.206 (inactive) | 1.05 (inactive) | -0.329 (inactive) | 1.61 (inactive) | 0.619 (inactive) | 0.521 (inactive) | -0.154 | 0.304 | 0.521 (inactive) | 0.749 | -0.939 | -3.69 (inactive) | 0.108 (inactive) | -0.138 (inactive)
